Among all 16,000 compounds or so, about 5,100 (32%) were called active. About 25% were inconclusive and are not listed. The list shows a part of the results. A number with no mark means an inactive call. Calls come from the whole dose curve; as a rule, active = well fitted curve in the direction sought with a large enough effect; inconclusive = small, poorly fitted or top-dose-only effect, or effect the other way; inactive = no such curve, though single readings can be large or run the other way.
% is set by controls: 0 for no effect and ±100 for the full control effect.

The target of this test is Cytochrome P450 3A4 (Homo sapiens) (UniProt P08684). Description: Cytochrome panel assay with activity outcomes. Particulars: recombinant CYP, pro-luciferin dealkylation, luminescence, p450-cyp3a4; series mostly up to 57.1 µM.
Cytochrome P450 3A4 (Homo sapiens), sequence (P08684 whole entry, looked up): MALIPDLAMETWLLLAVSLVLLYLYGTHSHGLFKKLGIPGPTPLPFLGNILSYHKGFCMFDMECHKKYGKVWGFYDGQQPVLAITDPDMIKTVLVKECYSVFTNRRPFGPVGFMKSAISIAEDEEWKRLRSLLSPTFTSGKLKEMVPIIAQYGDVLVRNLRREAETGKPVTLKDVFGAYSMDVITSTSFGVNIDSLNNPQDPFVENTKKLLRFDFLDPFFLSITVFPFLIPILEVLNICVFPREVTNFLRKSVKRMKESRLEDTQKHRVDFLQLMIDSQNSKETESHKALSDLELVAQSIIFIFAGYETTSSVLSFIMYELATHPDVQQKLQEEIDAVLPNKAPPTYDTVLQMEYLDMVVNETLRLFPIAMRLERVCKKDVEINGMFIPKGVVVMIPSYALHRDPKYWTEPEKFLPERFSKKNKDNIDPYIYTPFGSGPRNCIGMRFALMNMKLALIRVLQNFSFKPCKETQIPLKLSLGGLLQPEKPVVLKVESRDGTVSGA
For the molecule `O=c1[nH][nH]c(C(F)(F)F)c1C=Nc1ccccc1Cl`, the AC50 result is “inactive”. As for `Cc1ccc(OCC(=O)Nc2ccccc2-c2ccccc2)cc1`, the concentration at half-maximal activity (AC50) was 20 µM (active). With `COc1ccc(-c2nc3cnc(Nc4ccccc4)nc3n(Cc3cccs3)c2=O)cc1`, the AC50 entry is “inactive”. Turning to `Cc1cccc(NC(=O)CSc2nc3nc(C)cc(C)c3c(=O)[nH]2)c1`, the half-maximal activity concentration (AC50) is 3.55 µM (active).

Take `Cc1ccc([N+](=O)[O-])cc1NC(=S)NC(=O)C(C)(C)C`: the AC50 entry was “inactive”. Turning to `COc1ccc(-c2nnc3n2N=C(C)CS3)cc1`, the AC50 entry is “inactive”.

For the molecule `CC(=O)OC[C@@H]1O[C@H](C/C=N\OC[C@@H](O)COCc2ccco2)C=C[C@@H]1OC(C)=O`, the activity, negative = inhibition was -26.2% [at 11.4 µM]. As to `CC(C)NC(=O)N1CC[C@@]2(CCCN(C(=O)c3cc(C(F)(F)F)cc(C(F)(F)F)c3)C2)C1`, the half-maximal activity concentration (AC50) is 15.8 µM (active).

As to `CCCCN(CC)Cc1ccc(CNC(=O)Nc2ccc(OC)cc2OC)o1`, the concentration at half-maximal activity (AC50) is 22.4 µM (active). For the molecule `CC(C)(C[C@@]1(C)NC(=O)NC1=O)OCc1ccccc1`, the activity, negative = inhibition is -6.17% [at 11.4 µM]. Turning to `Cc1cc(C(F)F)n2nc(C(=O)Nc3cccnc3Cl)nc2n1`, the activity, negative = inhibition was 2.46% [at 2.29 µM]. The same measure, in the same setting: the value for `O=C(O)c1cccc(OCCO)c1` was -12.1% [at 11.4 µM]; that for `CC[C@@H]1CC(=O)N(SC[C@H](N)C(=O)O)C1=O` was -4.06% [at 11.4 µM]; that for `Cc1ccc(S(=O)(=O)N[C@H](CO)C(=O)O)cc1` was -3.82% [at 11.4 µM]. In the case of `Cc1ccc(/C=N/n2c(-c3cccs3)n[nH]c2=S)cc1`, the AC50 was 11.2 µM (active). For the molecule `CC(=O)Nc1cccc(NC(=O)C2CCCN2C(=O)Nc2ccccc2C)c1` (stereo not drawn), the activity, negative = inhibition is 0.0054% [at 11.4 µM]. As for `O=C(CN1C(=O)c2ccccc2S1(=O)=O)Nc1ccccc1`, the AC50 result is “inactive”.

For `Cc1cc(NC(=O)CCCC(=O)OCC(F)(F)C(F)F)cc(C)c1C(=O)O`, the AC50 result is “inactive”.

`O=c1c(-c2ccccc2)nc2cnc(N3CCOCC3)nc2n1C1CC1`: the AC50 result is “inactive”. The same measure, in the same setting: the value for `O=C1[C@H]2[C@H]3[C@H](O)[C@H](O)C/C(=N/OC[C@@H](O)COCc4ccco4)[C@@H]3CC[C@@H]2C(=O)N1Cc1ccc2c(c1)OCO2` was 3.16 µM (active). As for `CC[C@]1(O)C[C@@H]2CN(CCc3c([nH]c4ccccc34)[C@](C(=O)OC)(c3cc4c(cc3OC)N(C)[C@H]3[C@](O)(C(=O)OC)[C@@H](C(=O)OC)[C@@]5(CC)C=CCN6CC[C@@]43[C@@H]65)C2)C1`, the concentration at half-maximal activity (AC50) was 15.8 µM (active). Consider `COCC(=O)N1CCC2(CC1)CN(c1ccccn1)C2`, for which the AC50 result is “inactive”. Turning to `COCCn1c(=O)c(-c2ccc(F)cc2)nc2cnc(N3CCOCC3)nc21`, the AC50 result is “inactive”.

`COc1ccccc1CN(Cc1cc2cc3c(cc2[nH]c1=O)OCCO3)Cc1nnnn1Cc1ccco1`: the AC50 was 10 µM (active).

`Cn1c(CNC(=O)Nc2ccccc2)nnc1SCc1ccccc1`: the AC50 was 14.1 µM (active). On the same count and under the same terms, the value for `O=C(O)c1cc(=O)c2c(Cl)cc(Cl)cc2[nH]1` was “inactive”; that for `O=c1c(-c2nc3ccccc3s2)cccn1Cc1ccc(Cl)cc1` was 14.1 µM (active). With `CCOc1cc(C2CC(=O)c3c(ccc4ccccc34)N2)ccc1O` (stereo not drawn), the AC50 is 10 µM (active). Still for that read-out and setting: the value for `COC(=O)[C@H]1C[C@@H]1[C@H](NC(=O)Oc1ccc(F)cc1)c1ccccc1` was 15.8 µM (active); that for `Cc1cccc(NC(=S)N/N=C/c2ccc([N+](=O)[O-])s2)c1` was 22.4 µM (active). In the case of `NCCSc1nc2ccccc2s1`, the concentration at half-maximal activity (AC50) is 3.16 µM (active). On the same count and under the same terms, the value for `Cc1ccc(-c2cccc(OC(=O)c3ccccc3F)c2)cc1` was “inactive”; that for `COc1ccc(CCNC(=O)Cn2cnc3c2c(=O)n(C)c(=O)n3C)cc1OC` was 15.8 µM (active); that for `C=C(C)[C@@H]1CC=C(C(=O)O)CC1` was “inactive”. With `COC(=O)N1CCC2(CCN(Cc3ccccc3OC)CC2)CC1`, the AC50 result was “inactive”. With `Nc1nc(Cl)cc(NCCO)n1`, the activity, negative = inhibition was -4.92% [at 11.4 µM].

In the case of `COc1ccc(Oc2ncc3nc(-c4ccc(F)cc4)c(=O)n(C)c3n2)cc1`, the half-maximal activity concentration (AC50) is 3.98 µM (active). As to `CSc1ccccc1N1CCN(C(=O)Nc2ccc3c(c2)NC(=O)CO3)CC1`, the AC50 entry was “inactive”. For the molecule `CNC(=O)c1sc(SC)cc1-c1ccc(Cl)cc1`, the AC50 entry was “inactive”. Regarding `O=c1c(-c2ccc(Cl)cc2)nc2cnc(N3CCOCC3)nc2n1C1CC1`, the AC50 result is “inactive”.

As for `C[C@H](Oc1ccccc1)C(=O)N[C@@H]1C(=O)N2[C@@H]1SC(C)(C)[C@@H]2C(=O)O`, the activity, negative = inhibition was 2.08% [at 25.6 µM]. `COc1ccccc1CCn1c(=O)c(-c2cccs2)nc2cncnc21`: the AC50 is 3.16 µM (active). As for `CCCc1c(OCCCOc2ccc(OCC(=O)O)cc2)ccc(CC=O)c1O`, the AC50 result was “inactive”. With `CCn1c(SCC(=O)OC)nc2sc3c(c2c1=O)CCC3`, the AC50 entry was “inactive”. Consider `O=C(CCCn1c(=S)[nH]c2cc3c(cc2c1=O)OCO3)N1CCN(c2ccccc2)CC1`, for which the half-maximal activity concentration (AC50) was 0.447 µM (active). For the molecule `COC(=O)c1ccc(NC(=O)c2ccccc2NS(=O)(=O)c2ccccc2)cc1`, the concentration at half-maximal activity (AC50) was 7.94 µM (active). Still for that read-out and setting: the value for `Cc1cc(-c2ccc(Cl)cc2)oc(=O)c1NC(=O)c1ccccc1` was “inactive”.

Regarding `O=S(=O)(C=C(c1ccccc1)c1ccccc1)c1ccccc1`, the AC50 result is “inactive”. On the same count and under the same terms, the value for `Cc1nn(-c2ccccc2)c(Cl)c1/C=N/NC(=O)c1ccco1` was “inactive”; that for `COc1cccc(Cn2c(=O)c(-c3cccs3)nc3cncnc32)c1` was 5.01 µM (active); that for `O=C(c1cc(O)c(O)c([N+](=O)[O-])c1)c1ccccc1F` was 20 µM (active). Still for that read-out and setting: the value for `O=C(NCc1ccco1)c1cc(C(=O)C2CC2)c[nH]1` was “inactive”. On to `COc1ccc(NC(=O)N2CC[C@@]3(CCCN(C(=O)c4ccc(OC)cc4)C3)C2)cc1`, for which the AC50 was 15.8 µM (active). Take `CCCNC(=O)OC[C@H]1O[C@@H](CCO/N=C\[C@@H](NS(=O)(=O)c2ccc(C)cc2)[C@H](C)/C=C\CC(=O)OC)C=C[C@@H]1Oc1ccc(OC)cc1`: the concentration at half-maximal activity (AC50) was 3.16 µM (active).

As to `O=C(Nc1ccc(Cl)cc1)c1cnc(-c2ccccc2)nc1-c1ccccc1`, the AC50 result was “inactive”. For `COc1ccc(CNc2ccnc(-c3cccnc3)n2)c(OC)c1`, the AC50 was 0.631 µM (active). On the same count and under the same terms, the value for `FC(F)(F)c1ccccc1-c1nccc(N2CCNCC2)n1` was “inactive”.

As to `CCOC(=O)c1oc2ccccc2c1NC(=O)c1ccc2c(c1)OCO2`, the AC50 was 2.24 µM (active). The same measure, in the same setting: the value for `NC(=O)Nn1c(CCC(=O)O)ccc1-c1ccc(F)cc1` was “inactive”. In the case of `CC[C@](N)(CCC(=O)O)C(=O)O`, the AC50 result is “inactive”. In the case of `COc1ccc(Cc2nnc(NC(=O)c3cccc([N+](=O)[O-])c3C)s2)cc1`, the half-maximal activity concentration (AC50) was 10 µM (active). In the case of `Cc1ccc(NC(=O)NNS(=O)(=O)c2ccc(Br)cc2)cc1`, the AC50 entry is “inactive”. On the same count and under the same terms, the value for `COCCNC(=O)CCn1nc(-c2ccc(Cl)cc2)ccc1=O` was “inactive”.

As a reminder, the AC50 is the concentration at which the activity in the assay is half-maximal.

Source of the values: PubChem BioAssay AID1851 (National Center for Advancing Translational Sciences (NCATS), 2009).
